This is part of a sample that, as a whole, favours compounds with a hit. Of some 79,000 tested, about 15% had one in any assay. Values without a mark were called inactive. Calls of active or inactive are those of the source. No stated cut-off is given here; in the data, active means growth inhibition above about 70%; inactive means the rest.
How the values were obtained:
[1] = NCI Yeast Anticancer Drug Screen. Data for the rad50 strain (AID 155);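 further: 0% = growth of vehicle-only cultures of the same strain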; conditions: S. cerevisiae rad50 strain growth inhibition, active compounds read high
Procedure, shortened: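 Readout: growth inhibition relative to vehicle-treated cultures. Compound exposure was carried out in a genetically defined yeast strain deficient in DNA damage repair.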

[2] = NCI Yeast Anticancer Drug Screen. Data for the mec2-1 strain (AID 157); conditions: S. cerevisiae mec2-1 strain, active compounds read high
Procedure, shortened: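 Growth inhibition is read against vehicle-treated controls after compound exposure of the mec2-1 yeast strain, which is defective in DNA damage repair or cell cycle control.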

[3] = NCI Yeast Anticancer Drug Screen. Data for the sgs1 mgt1 strain (AID 161);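 further: 0% = growth of cultures given vehicle only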; conditions: S. cerevisiae sgs1 mgt1 strain, active compounds read high
Procedure, shortened: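 Growth of a repair-deficient yeast mutant was monitored after compound treatment and expressed as inhibition relative to vehicle-treated cultures.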

[4] = NCI Yeast Anticancer Drug Screen. Data for the cln2 rad14 strain (AID 165);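 further: 0% = growth equal to vehicle treated cultures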; conditions: S. cerevisiae cln2 rad14 strain, active compounds read high
Procedure, shortened: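 Growth inhibition, relative to vehicle-treated controls, is the read-out. The test organism is a yeast strain with defined genetic alterations, cln2 rad14.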

[5] = NCI Yeast Anticancer Drug Screen. Data for the bub3 strain (AID 167); conditions: S. cerevisiae bub3 mutant strain, active compounds read high
Procedure, shortened: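 Readout: yeast growth inhibition, expressed relative to vehicle-only wells. The test organism is a mutant strain from a panel with lesions in DNA repair or checkpoint genes.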

[6] = NCI Yeast Anticancer Drug Screen. Data for the mlh1 rad18 strain (AID 175); conditions: S. cerevisiae mlh1 rad18 strain growth inhibition, active compounds read high
Procedure, shortened: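 Cells of a genetically altered yeast strain, deficient in DNA damage repair, were treated with compound. Their growth was then compared with that of vehicle-treated cultures to give inhibition.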

[7] = at 5.0 µM (retest, dose inferred, filed as 0.5)
[8] = at 50.0 µM (retest, dose inferred, filed as 5.0)

Row | Compound | growth inhibition [1, 7] | growth inhibition [1, 8] | growth inhibition ([1]; at 50.0 µM) | growth inhibition [2, 7] | growth inhibition [2, 8] | growth inhibition ([2]; at 50.0 µM) | growth inhibition [3, 7] | growth inhibition [3, 8] | growth inhibition ([3]; at 50.0 µM) | growth inhibition [4, 7] | growth inhibition [4, 8] | growth inhibition ([4]; at 50.0 µM) | growth inhibition [5, 7] | growth inhibition [5, 8] | growth inhibition ([5]; at 50.0 µM) | growth inhibition [6, 7] | growth inhibition [6, 8] | growth inhibition ([6]; at 50.0 µM)
1 | CCCCCCCCCCCCS | 0% | -3% | 26.2% | -1% | -1% | 6.25% | -3% | -1% | 15.9% | -2% | 1% | 43.3% | 2% | -3% | -20.6% | 3% | 6% | -30.9%
2 | COc1cccc(C2Nc3ccccc3C(=O)N2N2CCOCC2)c1 (configuration not stated) | 3% | -2% | 50.9% | 1% | 6% | -7.2% | 1% | 0% | 32.4% | 0% | -6% | -21.6% | -2% | -5% | 7.4% | -2% | -3% | -5.05%
3 | CC1(C)OC2COC3(CNO)OC(C)(C)OC3C2O1 (configuration not stated) | 0% | -4% | 22.5% | -1% | 1% | 32.6% | -7% | -2% | 83.1% (active) | -5% | 8% | 25.1% | 3% | 5% | 63.9% | -10% | -2% | 69.7%
4 | CCCCCN(CCCCC)CC(O)c1cccc2cc(Cl)ccc12 (configuration not stated) | -1% | 98% (active) | 99.5% (active) | -1% | 98% (active) | 99.7% (active) | 4% | 99% (active) | 99.6% (active) | -4% | 99% (active) | 99.5% (active) | 2% | 99% (active) | 99.5% (active) | 0% | 99% (active) | 99.6% (active)
5 | CN(C)c1ccc(C2(c3ccc(N(C)C)cc3)OC(=O)c3ccccc32)cc1 | 2% | -6% | 26.6% | 1% | -6% | 14.2% | 1% | -3% | 14.5% | -5% | -26% | 16.9% | 60% | 61% | 82.6% (active) | -9% | -40% | 38.9%
6 | COC(=O)/C(=C/c1ccc(/C=C(/C(=O)O)c2ccc(OC)cc2)o1)c1ccccc1 | 3% | 99% (active) | 8.35% | 2% | 99% (active) | 10.8% | 0% | 99% (active) | -3.5% | 15% | 99% (active) | 11.6% | 0% | 99% (active) | 1.7% | 3% | 99% (active) | 30.8%
7 | Cc1ccc(C(=O)C(CN(C)C)CN(C)C)cc1 | 16% | 41% | 83.7% (active) | 12% | 63% | 92.3% (active) | 20% | 76% (active) | 88.5% (active) | 17% | 39% | 73.2% (active) | 16% | 65% | 88.7% (active) | 14% | 72% (active) | 88% (active)
8 | CCN(CC)CCOc1ccc(C=C2c3ccccc3-c3ccccc32)cc1 | 98% (active) | 99% (active) | 99.2% (active) | 99% (active) | 99% (active) | 99.2% (active) | 99% (active) | 99% (active) | 99.3% (active) | 99% (active) | 99% (active) | 99.1% (active) | 99% (active) | 99% (active) | 99.2% (active) | 98% (active) | 99% (active) | 98.9% (active)
9 | CCCCCN(CCCCC)CCCNc1ccc(C)c2sc3ccccc3c(=O)c12 | 98% (active) | 96% (active) | 98.4% (active) | 99% (active) | 98% (active) | 99% (active) | 99% (active) | 98% (active) | 99% (active) | 99% (active) | 95% (active) | 95% (active) | 99% (active) | 96% (active) | 98% (active) | 99% (active) | 97% (active) | 97.5% (active)
10 | COC(=O)CCCCCOS(=O)(=O)c1ccc(C)cc1 | 1% | -5% | 26.9% | -3% | -5% | 16.2% | -4% | -3% | 21.9% | -3% | -14% | 84.2% (active) | -1% | -5% | 1.05% | -5% | -8% | 0.7%
11 | O=C(c1ccccc1)N1CCCCC1 | -1% | 33% | 81.5% (active) | 0% | 5% | -1.55% | -2% | 3% | 23.9% | 2% | 3% | 48% | -2% | 3% | 15.5% | 0% | 6% | 47%
12 | O=[N+]([O-])c1ccc(Cl)cc1C(Nc1nncs1)Nc1nncs1 | 8% | 81% (active) | 74.7% (active) | 7% | 76% (active) | 40.6% | 17% | 84% (active) | 86% (active) | 2% | 55% | 41.2% | -1% | 58% | 57.4% | 0% | 88% (active) | 80% (active)
13 | CCCOC(=O)COc1ccccc1C(=O)OCCC | 5% | 10% | -1.2% | 2% | 7% | -15.5% | 0% | 11% | 6% | 13% | 15% | 14.9% | 10% | 44% | 23.2% | 0% | 13% | -11.4%
14 | CCCn1c(=O)c2ccccc2[n+]2c(-c3ccc([N+](=O)[O-])cc3)csc12 | 5% | 91% (active) | 93% (active) | 1% | 92% (active) | 91.8% (active) | 1% | 67% | 92.1% (active) | -7% | 77% (active) | 67.1% | -17% | 97% (active) | 93.5% (active) | 11% | 85% (active) | 92.2% (active)
15 | CC1=C(C(=S)Nc2ccc(Cl)c(C(=O)OC(C)C)c2)SCCO1 | 27% | 71% (active) | 89.6% (active) | 19% | 54% | 90.2% (active) | 27% | 90% (active) | 91.5% (active) | 25% | 64% | 47.4% | 26% | 95% (active) | 87.1% (active) | 21% | 50% | 63.8%
16 | CC(C)(Cl)C(Cl)CC/C(CBr)=C(\Cl)CBr (configuration not stated) | 10% | 99% (active) | 73.5% (active) | 17% | 99% (active) | 92.3% (active) | -11% | 98% (active) | 92% (active) | 21% | 95% (active) | 90.2% (active) | 4% | 94% (active) | 92% (active) | 11% | 99% (active) | 4.4%
17 | COc1ccc(CN2C(=O)C(Cl)=C(Cl)C2=O)c(OC)c1 | -1% | 50% | 99.5% (active) | 4% | 59% | 99.7% (active) | -2% | 73% (active) | 99.6% (active) | -4% | 27% | 99% (active) | -2% | 68% | 99.5% (active) | -2% | 44% | 99.5% (active)
18 | Cc1ccc(N2CC(O)CN(c3ccc(C)cc3)CC(O)C2)cc1 (configuration not stated) | 0% | 3% | 20.4% | -7% | -13% | 18.1% | -29% | 1% | 24.9% | 6% | -10% | 6.55% | 3% | 1% | 15.3% | 33% | 0% | 23.2%
19 | Nc1ccc(C(=O)Oc2cccccc2=O)cc1 | 3% | 36% | 82% (active) | 2% | 32% | 42.9% | 7% | 52% | 91.5% (active) | 3% | 20% | 16.1% | -1% | 32% | 77.2% (active) | 4% | 78% (active) | 95.4% (active)
